PubChem BioAssay AID1159580 (chemical genetic matrix, 2015)
Several values for one entry are separate records, joined by “and”; a condition that tells them apart may be missing. Identical values can stand only once. The whole screen tested about 5,500 compounds, of which about 2,000 (36%) were called active. Not shown: some 18% with an inconclusive outcome. Rule as the data show it: active = normalized growth mostly below about 0.91 (no sharp cut-off); inconclusive = no clear call, values can overlap the other calls; inactive = mostly above about 0.92. Some of the results follow.

Experiment: chemical genetic growth profiling, strain panel (AID 1159580);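 also: tested at 20 µM; growth read once vehicle control cultures reached saturation at 30 °C; 1 = growth at the plate median or of vehicle wells; lower values mean less growth of the strain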
Conditions: S. cerevisiae deletion strains, growth OD

Measured: normalized growth

O=C1c2ccccc2C(=O)C1c1ccccc1
inactive: locus YAL013W, strain DEP1, active compounds read low 0.975 | locus YAL021C, strain ccr4, active compounds read low 1.01 | locus YAL026C, strain drs2, active compounds read low 1 | locus YAL030W, strain snc1, active compounds read low 1 | locus YBL061C, strain skt5, active compounds read low 0.998 | locus YBR009C, strain hhf1, active compounds read low 1.01 | locus YBR021W, strain FUR4, active compounds read low 1 | locus YBR023C, strain chs3, active compounds read low 1 | locus YBR171W, strain sec66, active compounds read low 0.957 | locus YBR229C, strain ROT2, active compounds read low 1 and 0.94 | locus YBR231C, strain swc5, active compounds read low 1.01 | locus YBR279W, strain paf1, active compounds read low 0.993 | locus YCL011C, strain gbp2, active compounds read low 1 | locus YCL016C, strain dcc1, active compounds read low 1.01 | locus YCL029C, strain bik1, active compounds read low 1.01 | locus YCL061C, strain MRC1, active compounds read low 1 and 0.995 | locus YCL069W, strain vba3, active compounds read low 0.995 | locus YCR088W, strain abp1, active compounds read low 0.988 | locus YDL005C, strain med2, active compounds read low 1 | locus YDL035C, strain GPR1, active compounds read low 1.01 | locus YDL040C, strain nat1, active compounds read low 1 | locus YDL074C, strain BRE1, active compounds read low 1 | locus YDL101C, strain DUN1, active compounds read low 1.01 and 0.909 | locus YDL134C, strain PPH21, active compounds read low 1.01 | locus YDL185W, strain tfp1, active compounds read low 0.991 | locus YDL192W, strain arf1, active compounds read low 1.01 | locus YDR001C, strain nth1, active compounds read low 0.981 | locus YDR069C, strain doa4, active compounds read low 0.996 | locus YDR101C, strain arx1, active compounds read low 1 | locus YDR137W, strain rgp1, active compounds read low 0.995 | locus YDR150W, strain NUM1, active compounds read low 0.998 and 1.01 | locus YDR159W, strain sac3, active compounds read low 1.01 | locus YDR162C, strain NBP2, active compounds read low 0.995 | locus YDR195W, strain ref2 0.997 | locus YDR297W, strain sur2, active compounds read low 0.993 | locus YDR318W, strain mcm21, active compounds read low 1.01 | locus YDR334W, strain swr1, active compounds read low 0.996 | locus YDR335W, strain msn5, active compounds read low 0.995 | locus YDR388W, active compounds read low 1.02 | locus YDR392W, strain spt3, active compounds read low 0.918 | locus YDR502C, strain sam2, active compounds read low 1 | locus YEL003W, strain gim4, active compounds read low 0.991 | locus YEL037C, strain rad23, active compounds read low 0.992 | locus YEL061C, strain CIN8 (second series), active compounds read low 0.986 | locus YEL061C, strain CIN8, active compounds read low 0.998 and 0.977 | locus YER015W, strain faa2, active compounds read low 1.01 | locus YER016W, strain bim1, active compounds read low 1 | locus YER110C, active compounds read low 1.01 | locus YER111C, strain swi4, active compounds read low 0.999 | locus YER155C, strain BEM2 (second series), active compounds read low 1 | locus YER155C, strain BEM2, active compounds read low 0.989 | locus YER167W, strain BCK2, active compounds read low 0.997 | locus YFR010W, strain ubp6, active compounds read low 1 | locus YGL078C, strain dbp3, active compounds read low 0.99 | locus YGL086W, strain mad1, active compounds read low 0.997 | locus YGL167C, strain pmr1, active compounds read low 1 | locus YGL173C, strain kem1, active compounds read low 1.02 | locus YGL227W, strain vid30, active compounds read low 0.978 | locus YGL240W, strain doc1, active compounds read low 1.01 | locus YGL248W, strain PDE1, active compounds read low 1 | locus YGL253W, strain hxk2, active compounds read low 0.998 | locus YGR078C, strain PAC10, active compounds read low 0.942 | locus YGR135W, strain pre9, active compounds read low 1.01 | locus YGR229C, strain SMI1, active compounds read low 1.01 and 1.05 | locus YGR252W, strain gcn5, active compounds read low 0.998 | locus YHR013C, strain ard1, active compounds read low 0.974 | locus YHR027C, strain rpn1, active compounds read low 0.997 | locus YHR030C, strain SLT2, active compounds read low 1 and 0.957 and 0.982 | locus YHR079C, strain IRE1 (second series), active compounds read low 1.01 | locus YHR079C, strain IRE1, active compounds read low 0.95 | locus YHR087W, strain rtc3, active compounds read low 0.923 | locus YHR094C, strain hxt1, active compounds read low 1.01 | locus YHR129C, strain ARP1, active compounds read low 0.992 | locus YHR142W, strain chs7, active compounds read low 1 | locus YHR200W, strain rpn10, active compounds read low 1.01 | locus YIL066C, strain RNR3, active compounds read low 1.01 | locus YIL073C, strain SPO22, active compounds read low 1.03 | locus YIL125W, strain kgd1, active compounds read low 0.989 | locus YIR030C, strain dcg1, active compounds read low 1 | locus YJL092W, strain hpr5, active compounds read low 0.983 | locus YJL095W, strain BCK1 (second series), active compounds read low 1 | locus YJL095W, strain BCK1, active compounds read low 0.984 and 0.97 | locus YJL115W, strain asf1, active compounds read low 0.99 | locus YJL129C, strain trk1, active compounds read low 0.978 | locus YJL134W, strain LCB3, active compounds read low 0.993 | locus YJL154C, strain vps35, active compounds read low 0.991 | locus YJL164C, strain tpk1, active compounds read low 1 | locus YJL166W, strain qcr8, active compounds read low 1.01 | locus YJL168C, strain set2, active compounds read low 1.01 | locus YJL187C, strain SWE1 (second series), active compounds read low 1 | locus YJL187C, strain SWE1, active compounds read low 1 | locus YJR043C, strain POL32, active compounds read low 1.01 and 0.982 | locus YJR066W, strain TOR1, active compounds read low 0.92 | locus YJR075W, strain HOC1, active compounds read low 1.01 and 0.971 | locus YKL009W, strain mrt4, active compounds read low 0.974 | locus YKL068W, active compounds read low 0.989
